Potency data for 26 compounds are collected here from PubChem BioAssay AID1345085 (National Center for Advancing Translational Sciences (NCATS), 2018).

Records with an inconclusive call do not appear. The source made the active and inactive calls. The call rests on the fitted dose curve; in most records, active means well fitted cell-killing curve with a large enough effect; inconclusive means small, poorly fitted or top-dose-only effect, or effect the other way; inactive means no such curve, though single readings can be large or run the other way.
Potency means the concentration at half of the fitted maximal effect.

This assay concerns PA-1. In words: Confirmatory qHTS for gynecologic anti-cancer compounds from libraries of approved drugs and bioactive compounds. Further: nearly all actives have a fitted effect of over 55% in size. Particulars: gynecologic cancer cell panel viability, ATPlite luminescence, 48 h; series mostly up to 57.6 µM. An outline of the steps:
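Cells (1,000/well) were plated, left 16 h at 37 C/5% CO2, then given compound at 11 concentrations (1:3) from 57.5 uM to 0.977 nM for 48 h. ATPlite luminescence after 15 min at room temperature gave IC50 values.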
`OCCNC1CCCc2c1[nH]c1ccc(-c3ccccc3)cc21` (stereo unspecified): the Potency is 27300 nM (active).

Regarding `CCC1C(=O)N(C)c2cnc(Nc3ccc(C(=O)NC4CCC(N5CCN(CC6CC6)CC5)CC4)cc3OC)nc2N1C(C)C` (stereo unspecified), the Potency is 76.9 nM (active).

On to `COc1cc2c(Nc3ccc(NC(=O)c4ccccc4)cc3)ncnc2cc1OCCCN1CCOCC1`, for which the Potency is 34300 nM (active).

With `COc1cc2c(cc1-c1c(C)noc1C)ncc1[nH]c(=O)n(C(C)c3ccccn3)c12` (stereo unspecified), the Potency is 2170 nM (active).

On to `CN[C@@H](C)C(=O)N[C@H]1CN(C(=O)CC(C)C)CC[C@H]2CC[C@@H](C(=O)NC(c3ccccc3)c3ccccc3)N2C1=O`, for which the Potency result is “inactive”.

For `O=C1c2c(O)ccc(O)c2C(=O)c2c(NCCNCCO)ccc(NCCNCCO)c21`, the Potency is 432 nM (active).

For `CCC1C(=O)N(C)c2cnc(Nc3ccc(C(=O)NC4CCN(C)CC4)cc3OC)nc2N1C1CCCC1` (stereo unspecified), the Potency was 43.2 nM (active).

As for `CC(=O)c1cnc2ccc(-c3cc(Cl)c(O)c(Cl)c3)nc2c1NC1CCC(CN(C)C)CC1` (stereo unspecified), the Potency is 222 nM (active).

With `C#C[C@]1(O)CC[C@H]2[C@@H]3CCC4=CC(=O)CC[C@@H]4[C@H]3CC[C@@]21CC`, the Potency entry is “inactive”.

`Cc1nc(N)nc(N)c1-c1ccc(Cl)c(Cl)c1`: the Potency is 1370 nM (active).

With `CNC(=O)c1ccccc1Nc1nc(Nc2ccc(N3CCOCC3)cc2OC)ncc1Cl`, the Potency was 1720 nM (active).

For the compound `Cc1ccn(-c2ccc(-c3ncco3)cc2)c(=O)c1-c1ccc2nc(N)ncc2c1`, the Potency is 27300 nM (active).

Consider `CCn1c(-c2nonc2N)nc2c(C#CC(C)(C)O)ncc(OCC3CCCNC3)c21` (stereo unspecified), for which the Potency is 7690 nM (active).

In the case of `CC(Oc1ccc2[nH]nc(/C=C/c3cnn(CCO)c3)c2c1)c1c(Cl)cncc1Cl` (stereo unspecified), the Potency is 1930 nM (active).

For the compound `CC(C)Oc1ccc(C(=O)NC(CNC(=O)CN(C)C)Cc2ccc(-c3cn4cccc(C(C)O)c4n3)cc2)cc1Cl` (stereo unspecified), the Potency was 243 nM (active).

With `OC[C@H]1O[C@@H](n2cnc3c(=S)nc[nH]c32)[C@H](O)[C@@H]1O`, the Potency is 2730 nM (active).

For the compound `Cc1ccc(C(=O)Nc2ccc(Oc3cc4cnn(C)c4cc3-c3cn[nH]c3)c(F)c2)c(=O)n1-c1ccc(F)cc1`, the Potency is 10900 nM (active).

As to `O=C1N(c2ccccc2)c2ccccc2C1(Cc1ccncc1)Cc1ccncc1`, the Potency result is “inactive”.

For the compound `CC(C)n1c(/C=C/[C@@H](O)C[C@@H](O)CC(=O)O)c(-c2ccc(F)cc2)c2ccccc21`, the Potency is 24300 nM (active).

Consider `N=C(N)c1ccc(OCCCCCOc2ccc(C(=N)N)cc2)cc1`, for which the Potency is 4320 nM (active).

`CCC1=CC2CN(C1)Cc1c([nH]c3ccccc13)[C@@](C(=O)OC)(c1cc3c(cc1OC)N(C)[C@H]1[C@@](O)(C(=O)OC)[C@H](OC(C)=O)[C@]4(CC)C=CCN5CC[C@]31[C@@H]54)C2` (stereo partly specified): the Potency is 53 nM (active).

Consider `CC1=C(/C=C/C(C)=C/C=C/C(C)=C/C(=O)Nc2ccc(O)cc2)C(C)(C)CCC1`, for which the Potency was 4850 nM (active).

Turning to `CN1CCN(Cc2ccc(NC(=O)Nc3ccc(Oc4cc(NC(=O)C5CC5)ncn4)cc3)cc2C(F)(F)F)CC1`, the Potency was 193 nM (active).

For `Cc1nc(N)sc1-c1ccnc(Nc2ccc(N3CCOCC3)cc2)n1`, the Potency is 4320 nM (active).

With `CCCS(=O)c1ccc2nc(NC(=O)OC)[nH]c2c1` (stereo unspecified), the Potency was 34300 nM (active).

For the compound `Cc1cc(C(=O)N2CCN(c3cccc(Cl)c3)CC2)n(-c2ccccc2)n1`, the Potency is 3430 nM (active).
